Reference: the OligoGym collection

molecular target: SPESP1; test: pooled miR-30 sensor sort-seq; sequence = guide strand; settings: shRNA

Compared with TAGATTTTTTCTCACGACCTGG, TTAATTTATGTTCTGCTGCTGC is higher in sensor-assay potency score (higher = more potent): -0.569 for the first, -0.241 for the second.

First: TATTGAATACTGTAGCAGCTTT
Second: TAGATCTAGAATTACACAGCAT
The sensor-assay potency score (higher = more potent) of the first is higher: -0.369 for the first, -0.409 for the second.

Going from TTTCTATCGCAGTTTCACCTGA to TAGATGATTCAGTAACAACTGG, the sensor-assay potency score (higher = more potent) falls from -0.0302 to -0.346.

In the case of ATGTATTGAATACTGTAGCAGC, the sensor-assay potency score (higher = more potent) is reported as -1.16.

molecular target: SPINK5; test: as above; settings: shRNA

First: TTGCTCTTGCTCTTTCTTCTTG
Second: TTTTCTTGAAGCTTTGCCCTTT
The sensor-assay potency score (higher = more potent) of the first is lower: -0.499 for the first, 0.275 for the second.

First: TCTCTTTTGACTTTTGCTCTGG
Second: TTATTGATGTGCATCTTGCCAT
The sensor-assay potency score (higher = more potent) of the first is higher: -0.0301 for the first, -0.0441 for the second.

First: TTGTGCATCCAAGTCTTCCATC
Second: TTGAGAAGCTCTAACATGGGAT
The sensor-assay potency score (higher = more potent) of the first is lower: -1.09 for the first, -0.174 for the second.

Going from TTGAAAAAATTTCTTATCCTGG to ATACTCAGCACATTCGTCCTGA, the sensor-assay potency score (higher = more potent) rises from -0.827 to 0.519.

Going from TTTCTTTTGCTTCTTGCTGGAA to TTTTGTTTCTAGCTCGTGCTTC, the sensor-assay potency score (higher = more potent) rises from -0.544 to 0.162.

Compared with TTGTATAGAACTTTCCATCAGC, TTTAAAATCATCACAATTCAGC is lower in sensor-assay potency score (higher = more potent): -0.111 for the first, -0.669 for the second.

molecular target: SPINK6; test: as above; settings: shRNA

Compared with TTTATTGCCATATGTCTGGCCA, TATTGCCATATGTCTGGCCATC is lower in sensor-assay potency score (higher = more potent): -0.38 for the first, -1.73 for the second.

First: TTCCCGAGTGCAGTAGACCTTG
Second: TGCTTTAGGCTAATCTTTCCAC
The sensor-assay potency score (higher = more potent) of the first is lower: -0.732 for the first, -0.643 for the second.

Compared with TTAGATTCCCGAGTGCAGTAGA, GAACTCACCACAGTCAACCTGT is lower in sensor-assay potency score (higher = more potent): 0.5 for the first, -0.413 for the second.

Compared with TAGACATACATTGAACTCCTCA, ACAGTCAACCTGTCCTCCCTGA is lower in sensor-assay potency score (higher = more potent): -0.369 for the first, -0.55 for the second.

First: TTAGGCTAATCTTTCCACCACT
Second: TAAAAAGCAGAAAAGAGCCAGA
The sensor-assay potency score (higher = more potent) of the first is lower: -0.87 for the first, -0.281 for the second.

Compared with TGAATTAAAGGAATCCACCAGC, TAATCTTTCCACCACTTTTCAC is lower in sensor-assay potency score (higher = more potent): -0.148 for the first, -1.05 for the second.

molecular target: SPOCK1; test: as above; settings: shRNA

Going from TTGCACTTGACCAAATTCGAAG to TTCATATTCTAGGTCATCCAGC, the sensor-assay potency score (higher = more potent) rises from -1.14 to -0.469.

Compared with TTTGTCATCATCCTCATCCTCA, TTGTCTGTGCAGGCACTCCTTT is lower in sensor-assay potency score (higher = more potent): 0.0865 for the first, -0.821 for the second.

Going from TAATCATCGTCTCGAAAGCGGT to TCATAGTTCATGTCCAACTTGT, the sensor-assay potency score (higher = more potent) rises from -1.33 to 0.349.

Compared with TTCCGCAACTCCTTGTCTGTGC, TCCAACTTGTTGAACATCCAGC is lower in sensor-assay potency score (higher = more potent): 0.679 for the first, -1.54 for the second.

In the case of TTGCACTTGGATGTGTAGGAGT, the sensor-assay potency score (higher = more potent) is reported as -0.759.
